Test results from PubChem BioAssay (EPA / NIEHS).
Results filed as inconclusive are left out. Activity calls are given as the source filed them. How the source made its calls, unless noted: active means hit-call score of the fitted dose curve at least 0.9, where 1 is the maximum; inconclusive means response in the unintended direction; inactive means score below 0.9.

Assays:
[1] = ATG_TCF_b_cat_CIS: Attagene CIS-FACTORIAL HepG2 Assay for human T-Cell-Factor with beta-catenin (TCF/b-cat) (AID 2282965; active means hit-call score of the fitted dose curve at least 0.9, where 1 is the maximum; inactive means score below 0.9); settings: HepG2 TCF/beta-catenin cis-reporter transcription, actives raise or lower the signal
Outline: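 HepG2 cells transiently transfected with cis-promoter-driven multiplexed reporter units; reporter mRNA measured 24 h after dosing by RT-PCR, FAM labelling, HpaI digestion and capillary electrophoresis. Bidirectional fitting relative to DMSO baseline.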

[2] = ATG_TAL_CIS: Attagene CIS-FACTORIAL HepG2 Assay for human TAL Basal Promoter (AID 2282966; active means hit-call score of the fitted dose curve at least 0.9, where 1 is the maximum; inactive means score below 0.9;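 further: background control endpoint measuring basal TAL promoter reporter mRNA not a specific factor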); settings: HepG2 Attagene cis-factorial TAL promoter reporter; actives raise or lower the signal
Outline: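 In this cell-based multiplex, HepG2 liver cells bearing cis-promoter reporter constructs are dosed for 24 hours. Total RNA is reverse-transcribed and amplified, labelled fragments are sized by capillary electrophoresis, and signal changes are fitted bidirectionally versus DMSO.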

[3] = ATG_TGFb_CIS: Attagene CIS-FACTORIAL HepG2 Assay for human Transforming Growth Factor (TGF) (AID 2282967; active means hit-call score of the fitted dose curve at least 0.9, where 1 is the maximum; inactive means score below 0.9); settings: HepG2 Attagene CIS TGFb reporter, mRNA transcription; actives raise or lower the signal
Outline: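 Liver HepG2 line, cis-factorial reporter panel, 24 h dosing. Quantitation: RT-PCR products labeled with 6-FAM, cut with HpaI, resolved by capillary electrophoresis; DMSO-referenced bidirectional analysis.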

[4] = ATG_VDRE_CIS: Attagene CIS-FACTORIAL HepG2 Assay for human Vitamin D Receptor Element (VDRE) (AID 2282968; active means hit-call score of the fitted dose curve at least 0.9, where 1 is the maximum; inactive means score below 0.9); settings: HepG2 VDRE cis-reporter transcription, actives raise or lower the signal
Outline: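 Transiently transfected HepG2 cells carrying cis-regulated reporter transcription units were exposed for 24 h. Reporter mRNA was measured by RT-PCR with fluorescent labelling and capillary electrophoresis, and fitted in both directions against DMSO.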

[5] = target: Nuclear receptor subfamily 1 group I member 3 (Homo sapiens) (UniProt Q14994); experiment: ATG_CAR_TRANS: Attagene TRANS-FACTORIAL HepG2 Assay for human Constitutive Androstane Receptor (CAR) (AID 2282969); settings: HepG2 Attagene TRANS-FACTORIAL CAR reporter;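 further: activators raise reporter mRNA above DMSO so AC50 marks induction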
Sequence of Nuclear receptor subfamily 1 group I member 3 (Homo sapiens) (Q14994 whole entry, looked up, the tested form may be a part): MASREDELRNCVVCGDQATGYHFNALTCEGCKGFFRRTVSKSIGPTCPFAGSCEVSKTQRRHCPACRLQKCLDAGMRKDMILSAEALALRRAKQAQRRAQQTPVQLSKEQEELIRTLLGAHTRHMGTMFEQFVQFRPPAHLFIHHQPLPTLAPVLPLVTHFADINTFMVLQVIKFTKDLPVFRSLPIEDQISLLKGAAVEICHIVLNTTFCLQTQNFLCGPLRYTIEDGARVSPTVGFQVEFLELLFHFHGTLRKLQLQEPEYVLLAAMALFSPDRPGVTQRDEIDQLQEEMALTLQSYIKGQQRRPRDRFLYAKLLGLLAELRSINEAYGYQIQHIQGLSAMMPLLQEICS
Outline: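 HepG2 cells transiently transfected with GAL4-UAS reporter units; TRANS format reads activity of exogenous chimeric NR-Gal4 protein. After 24 h dosing, reporter mRNA quantified by RT-PCR, 6-FAM labelling and capillary electrophoresis; gain of signal fitted against DMSO.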

[6] = target: Estrogen receptor (Homo sapiens) (UniProt P03372); experiment: ATG_ERa_TRANS: Attagene TRANS-FACTORIAL HepG2 Assay for human Estrogen Receptor alpha (ERa) (AID 2282970); settings: HepG2 Attagene TRANS ERa GAL4 reporter, mRNA
Sequence of Estrogen receptor (Homo sapiens) (P03372 whole entry, looked up, the tested form may be a part): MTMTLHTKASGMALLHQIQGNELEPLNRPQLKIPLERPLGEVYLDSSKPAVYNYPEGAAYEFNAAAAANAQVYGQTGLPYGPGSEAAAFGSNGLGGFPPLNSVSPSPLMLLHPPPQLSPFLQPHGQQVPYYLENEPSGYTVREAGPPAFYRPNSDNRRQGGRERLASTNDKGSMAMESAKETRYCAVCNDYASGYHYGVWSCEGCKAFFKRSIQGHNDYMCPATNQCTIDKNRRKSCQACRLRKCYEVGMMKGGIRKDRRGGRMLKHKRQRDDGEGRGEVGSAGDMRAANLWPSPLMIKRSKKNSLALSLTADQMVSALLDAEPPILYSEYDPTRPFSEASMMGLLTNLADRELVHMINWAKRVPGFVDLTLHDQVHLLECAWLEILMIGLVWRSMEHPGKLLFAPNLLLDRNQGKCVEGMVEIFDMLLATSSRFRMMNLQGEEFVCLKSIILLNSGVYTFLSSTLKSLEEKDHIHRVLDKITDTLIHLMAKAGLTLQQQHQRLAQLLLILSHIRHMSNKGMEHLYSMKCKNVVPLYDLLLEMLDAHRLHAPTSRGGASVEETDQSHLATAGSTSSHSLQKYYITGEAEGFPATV
Outline: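 After 24 h of compound treatment, RNA from HepG2 cells bearing transfected GAL4-UAS reporter constructs is converted to cDNA, amplified and fluorescently labelled. Capillary electrophoresis resolves the ERa-linked reporter; DMSO serves as negative control.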

[7] = ATG_M_19_TRANS: Attagene TRANS-FACTORIAL HepG2 Assay for M19 Transcription Factor (Internal Marker) (AID 2282974); settings: HepG2 Attagene TRANS-FACTORIAL M19 internal marker reporter
Outline: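 Reporter mRNA induction was measured in transfected HepG2 cells 24 h after dosing. Endpoint fitted upward relative to DMSO and serves as a background control within the multiplexed TRANS panel.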

[8] = ATG_GAL4_TRANS: Attagene TRANS-FACTORIAL HepG2 Assay for GAL4 (Internal Marker) (AID 2282976); settings: HepG2 Attagene TRANS GAL4 internal marker reporter
Outline: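 RT-PCR/capillary electrophoresis readout of reporter mRNA. HepG2, transient MRTU transfection (GAL4-UAS reporters), 24 h compound exposure. Background-control endpoint, positive direction vs DMSO baseline.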

[9] = target: Estrogen-related receptor gamma (Homo sapiens) (UniProt P62508); experiment: ATG_ERRg_TRANS: Attagene TRANS-FACTORIAL HepG2 Assay for human Estrogen-Related Receptor gamma (ERRg) (AID 2282977); settings: HepG2 Attagene TRANS reporter, ERRg transactivation;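 further: hits increase reporter signal over DMSO so potencies reflect activators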
Sequence of Estrogen-related receptor gamma (Homo sapiens) (P62508 whole entry, looked up, the tested form may be a part): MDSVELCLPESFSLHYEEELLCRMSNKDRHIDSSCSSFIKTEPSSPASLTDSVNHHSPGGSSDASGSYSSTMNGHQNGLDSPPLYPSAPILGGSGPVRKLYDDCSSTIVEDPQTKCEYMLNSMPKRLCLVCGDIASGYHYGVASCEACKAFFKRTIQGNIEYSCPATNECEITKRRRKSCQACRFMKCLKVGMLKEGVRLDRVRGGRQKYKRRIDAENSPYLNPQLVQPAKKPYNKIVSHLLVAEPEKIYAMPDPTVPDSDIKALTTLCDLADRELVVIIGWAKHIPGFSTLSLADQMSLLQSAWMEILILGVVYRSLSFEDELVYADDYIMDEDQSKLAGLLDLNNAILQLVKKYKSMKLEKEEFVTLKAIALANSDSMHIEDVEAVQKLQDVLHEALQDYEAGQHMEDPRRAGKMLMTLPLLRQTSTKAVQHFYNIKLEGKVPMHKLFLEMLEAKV
Outline: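 Transfect HepG2 with multiple GAL4-UAS reporter transcription units; dose chemicals 24 h; isolate RNA, reverse-transcribe with oligo(dT), PCR-amplify, label with 6-FAM, digest with HpaI; size fragments by capillary electrophoresis. DMSO serves as negative control.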

[10] = target: Glucocorticoid receptor (Homo sapiens) (UniProt P04150); experiment: ATG_GR_TRANS: Attagene TRANS-FACTORIAL HepG2 Assay for human Glucocorticoid Receptor (GR) (AID 2282978); settings: HepG2 Attagene TRANS GR reporter, mRNA transcription;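 further: activators score as hits since higher reporter transcript over DMSO is fitted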
Sequence of Glucocorticoid receptor (Homo sapiens) (P04150 whole entry, looked up, the tested form may be a part): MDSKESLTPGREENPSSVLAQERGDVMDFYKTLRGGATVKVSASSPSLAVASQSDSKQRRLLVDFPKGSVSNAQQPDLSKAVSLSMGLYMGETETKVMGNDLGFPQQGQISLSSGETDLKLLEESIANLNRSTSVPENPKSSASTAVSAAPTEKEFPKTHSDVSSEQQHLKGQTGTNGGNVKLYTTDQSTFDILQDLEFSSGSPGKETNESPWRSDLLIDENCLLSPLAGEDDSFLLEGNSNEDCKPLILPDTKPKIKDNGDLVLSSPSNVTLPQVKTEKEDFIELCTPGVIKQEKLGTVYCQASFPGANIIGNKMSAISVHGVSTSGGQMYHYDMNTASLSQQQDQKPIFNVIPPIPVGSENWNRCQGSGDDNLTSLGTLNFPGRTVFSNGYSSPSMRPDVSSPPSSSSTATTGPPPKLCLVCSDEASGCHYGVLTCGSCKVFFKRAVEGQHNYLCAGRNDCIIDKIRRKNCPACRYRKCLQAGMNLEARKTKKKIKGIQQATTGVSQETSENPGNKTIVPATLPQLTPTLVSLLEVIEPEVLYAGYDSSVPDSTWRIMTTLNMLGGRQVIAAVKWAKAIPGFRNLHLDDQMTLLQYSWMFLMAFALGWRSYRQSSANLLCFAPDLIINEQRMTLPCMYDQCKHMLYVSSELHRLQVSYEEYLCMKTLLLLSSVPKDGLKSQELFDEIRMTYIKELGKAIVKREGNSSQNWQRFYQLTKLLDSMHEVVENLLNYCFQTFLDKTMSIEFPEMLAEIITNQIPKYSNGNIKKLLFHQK
Outline: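 Reporter transcript levels, detected by fluorescence after RT-PCR and capillary electrophoresis, served as the endpoint. HepG2 cells bearing transfected GAL4-UAS reporters responsive to NR-GAL4 chimeras were incubated with compound 24 h; DMSO defined baseline.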

[11] = target: Hepatocyte nuclear factor 4-alpha (Homo sapiens) (UniProt P41235); experiment: ATG_HNF4a_TRANS: Attagene TRANS-FACTORIAL HepG2 Assay for human Hepatocyte Nuclear Factor 4 alpha (HNF4a) (AID 2282982); settings: HepG2 HNF4a transactivation reporter, mRNA readout
Sequence of Hepatocyte nuclear factor 4-alpha (Homo sapiens) (P41235 whole entry, looked up, the tested form may be a part): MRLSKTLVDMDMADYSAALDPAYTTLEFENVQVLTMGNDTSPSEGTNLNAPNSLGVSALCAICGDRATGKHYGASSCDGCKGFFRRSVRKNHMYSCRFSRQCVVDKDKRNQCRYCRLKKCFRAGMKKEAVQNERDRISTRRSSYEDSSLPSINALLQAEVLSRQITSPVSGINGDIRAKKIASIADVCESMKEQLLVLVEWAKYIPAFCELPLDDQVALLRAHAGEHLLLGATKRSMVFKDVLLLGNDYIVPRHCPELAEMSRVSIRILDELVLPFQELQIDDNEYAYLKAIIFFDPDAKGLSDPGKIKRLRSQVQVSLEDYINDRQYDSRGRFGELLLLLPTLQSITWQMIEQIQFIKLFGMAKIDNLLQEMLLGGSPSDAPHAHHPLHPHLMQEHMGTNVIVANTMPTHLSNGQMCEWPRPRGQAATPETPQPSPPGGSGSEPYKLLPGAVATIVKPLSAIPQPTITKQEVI
Outline: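 HepG2 cells transiently transfected with HNF4a-Gal4 chimera and GAL4-UAS reporter units, dosed for 24 h. Reporter mRNA measured by RT-PCR, fluorescent primer extension and capillary electrophoresis; gain-of-signal fitted relative to DMSO.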

[12] = ATG_M_32_TRANS: Attagene TRANS-FACTORIAL HepG2 Assay for M32 Transcription Factor (Internal Marker) (AID 2282984); settings: HepG2 Attagene TRANS M32 internal marker reporter;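 further: transcript level of a background control reporter unit measured by RT-PCR and capillary electrophoresis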
Outline: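 HepG2 cells transiently transfected with GAL4-UAS reporter units, dosed for 24 hours. Reporter mRNA quantified by RT-PCR, 6-FAM labelling, HpaI digestion and capillary electrophoresis; internal-marker signal fitted upward relative to DMSO.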

[13] = target: Nuclear receptor subfamily 4 group A member 2 (Homo sapiens) (UniProt P43354); experiment: ATG_NURR1_TRANS: Attagene TRANS-FACTORIAL HepG2 Assay for human Nuclear Receptor Related Protein 1 (NURR1) (AID 2282985); settings: HepG2 Attagene TRANS reporter, mRNA readout
Sequence of Nuclear receptor subfamily 4 group A member 2 (Homo sapiens) (P43354 whole entry, looked up, the tested form may be a part): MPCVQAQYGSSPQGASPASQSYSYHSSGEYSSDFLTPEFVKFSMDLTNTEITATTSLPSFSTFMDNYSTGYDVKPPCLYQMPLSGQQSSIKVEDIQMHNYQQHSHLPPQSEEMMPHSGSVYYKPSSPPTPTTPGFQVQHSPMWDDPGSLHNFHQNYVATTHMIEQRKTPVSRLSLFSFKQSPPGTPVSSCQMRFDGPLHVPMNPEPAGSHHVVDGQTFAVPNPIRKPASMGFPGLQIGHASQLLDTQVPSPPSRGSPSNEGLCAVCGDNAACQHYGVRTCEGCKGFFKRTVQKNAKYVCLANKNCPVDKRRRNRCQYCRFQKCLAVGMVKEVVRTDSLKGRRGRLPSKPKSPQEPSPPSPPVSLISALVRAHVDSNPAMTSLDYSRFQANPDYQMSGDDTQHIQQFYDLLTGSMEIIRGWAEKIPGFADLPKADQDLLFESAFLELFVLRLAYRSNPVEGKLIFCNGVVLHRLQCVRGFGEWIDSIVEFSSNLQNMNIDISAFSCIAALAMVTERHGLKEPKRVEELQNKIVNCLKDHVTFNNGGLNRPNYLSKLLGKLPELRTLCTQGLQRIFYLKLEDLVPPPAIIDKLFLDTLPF
Outline: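 HepG2 cells transiently transfected with NURR1-Gal4 chimera and GAL4-UAS reporter units; after 24 hr compound exposure, reporter mRNA quantified by RT-PCR and capillary electrophoresis; gain of signal fitted against DMSO.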

[14] = target: Transcriptional activator Myb (Homo sapiens) (UniProt P10242); experiment: ATG_Myb_CIS: Attagene CIS-FACTORIAL HepG2 Assay for human Myeloblastosis (Myb) Proto-Oncogene Transcription Factor (AID 2282986; active means hit-call score of the fitted dose curve at least 0.9, where 1 is the maximum; inactive means score below 0.9); settings: HepG2 Attagene CIS-FACTORIAL Myb reporter transcription; actives raise or lower the signal
Outline: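 Transiently transfected HepG2 cells, treated 24 h. Reporter mRNA quantified by RT-PCR/capillary electrophoresis; bidirectional fit relative to DMSO.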

[15] = target: X-box-binding protein 1 (Homo sapiens) (UniProt P17861); experiment: ATG_Xbp1_CIS: Attagene CIS-FACTORIAL HepG2 Assay for human X-box Binding Protein 1 (XBP1) (AID 2282972; active means hit-call score of the fitted dose curve at least 0.9, where 1 is the maximum; inactive means score below 0.9); settings: HepG2 XBP1 cis-element reporter, Attagene multiplex; actives raise or lower the signal
Sequence of X-box-binding protein 1 (Homo sapiens) (P17861 whole entry, looked up): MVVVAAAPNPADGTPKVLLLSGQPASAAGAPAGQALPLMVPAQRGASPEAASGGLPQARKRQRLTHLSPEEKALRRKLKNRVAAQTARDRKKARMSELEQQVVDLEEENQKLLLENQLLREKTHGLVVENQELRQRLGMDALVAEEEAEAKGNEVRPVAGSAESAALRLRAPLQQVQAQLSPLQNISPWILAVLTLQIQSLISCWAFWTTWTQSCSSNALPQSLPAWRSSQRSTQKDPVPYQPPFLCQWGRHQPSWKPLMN
Outline: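 HepG2 cells transiently transfected with multiple cis-element reporter units report endogenous TF activity; 24 h exposure, then reporter mRNA measured by RT-PCR, 6-FAM labelling, HpaI digestion and capillary electrophoresis. Bidirectional fitting versus DMSO.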

[16] = target: Oxysterols receptor LXR-beta (Homo sapiens) (UniProt P55055); experiment: ATG_LXRb_TRANS: Attagene TRANS-FACTORIAL HepG2 Assay for human Liver X Receptor beta (LXRb) (AID 2282981); settings: HepG2 Attagene TRANS GAL4-LXRb reporter, mRNA
Sequence of Oxysterols receptor LXR-beta (Homo sapiens) (P55055 whole entry, looked up, the tested form may be a part): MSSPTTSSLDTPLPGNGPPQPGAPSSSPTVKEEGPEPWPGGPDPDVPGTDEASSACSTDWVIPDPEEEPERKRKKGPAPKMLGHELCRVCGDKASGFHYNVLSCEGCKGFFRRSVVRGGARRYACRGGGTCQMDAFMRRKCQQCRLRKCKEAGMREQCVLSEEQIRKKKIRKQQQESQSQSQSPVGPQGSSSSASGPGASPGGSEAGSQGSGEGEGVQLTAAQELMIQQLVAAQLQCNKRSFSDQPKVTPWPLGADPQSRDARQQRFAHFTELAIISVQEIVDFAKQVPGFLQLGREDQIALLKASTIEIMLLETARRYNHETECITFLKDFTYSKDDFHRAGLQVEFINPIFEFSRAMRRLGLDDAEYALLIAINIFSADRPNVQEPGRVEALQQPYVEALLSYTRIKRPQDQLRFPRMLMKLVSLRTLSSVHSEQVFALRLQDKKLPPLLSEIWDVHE
Outline: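 HepG2 cells transiently transfected with GAL4-UAS reporter units for chimeric NR-Gal4 proteins, dosed for 24 h. Reporter transcripts measured by RT-PCR and capillary electrophoresis; gain-of-signal fitting relative to DMSO.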

[17] = ATG_M_06_TRANS: Attagene TRANS-FACTORIAL HepG2 Assay for M06 Transcription Factor (Internal Marker) (AID 2282983); settings: HepG2 Attagene TRANS M06 internal marker reporter
Outline: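 After a 24 h chemical treatment of transfected HepG2, RNA underwent DNase I treatment, reverse transcription and reporter-specific PCR; labelled, HpaI-digested products were sized by capillary electrophoresis. Signal increase relative to DMSO defined activity.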

[18] = target: Bile acid receptor (Homo sapiens) (UniProt Q96RI1); experiment: ATG_FXR_TRANS: Attagene TRANS-FACTORIAL HepG2 Assay for Farnesoid X Receptor (FXR) (AID 2282979); settings: HepG2 Attagene TRANS FXR-GAL4 reporter transcription;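 further: hits raise reporter mRNA above DMSO so AC50 marks FXR activation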
Sequence of Bile acid receptor (Homo sapiens) (Q96RI1 whole entry, looked up, the tested form may be a part): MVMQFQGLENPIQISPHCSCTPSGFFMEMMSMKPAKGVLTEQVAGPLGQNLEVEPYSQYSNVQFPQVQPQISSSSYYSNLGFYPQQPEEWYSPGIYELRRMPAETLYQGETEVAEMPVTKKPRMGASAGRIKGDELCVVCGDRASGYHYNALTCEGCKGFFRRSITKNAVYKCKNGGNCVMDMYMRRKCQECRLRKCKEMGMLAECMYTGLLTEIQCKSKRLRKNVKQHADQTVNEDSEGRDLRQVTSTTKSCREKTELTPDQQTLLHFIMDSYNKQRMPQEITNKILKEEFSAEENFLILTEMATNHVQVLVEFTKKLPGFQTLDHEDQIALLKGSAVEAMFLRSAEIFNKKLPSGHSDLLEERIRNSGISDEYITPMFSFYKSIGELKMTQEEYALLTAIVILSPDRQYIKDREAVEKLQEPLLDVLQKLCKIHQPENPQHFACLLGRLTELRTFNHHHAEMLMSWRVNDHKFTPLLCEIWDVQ
Outline: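 Read-out: fluorescent reporter transcripts quantified by capillary electrophoresis after RT-PCR of total RNA. Source cells were HepG2 transiently carrying chimeric NR-GAL4 plus GAL4-UAS reporter units, dosed 24 h. Activity fitted upward relative to DMSO baseline.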

[19] = target: Steroid hormone receptor ERR1 (Homo sapiens) (UniProt P11474); experiment: ATG_ERRa_TRANS: Attagene TRANS-FACTORIAL HepG2 Assay for human Estrogen-Related Receptor alpha (ERRa) (AID 2282971); settings: HepG2 Attagene TRANS reporter, ERRa transactivation
Sequence of Steroid hormone receptor ERR1 (Homo sapiens) (P11474 whole entry, looked up, the tested form may be a part): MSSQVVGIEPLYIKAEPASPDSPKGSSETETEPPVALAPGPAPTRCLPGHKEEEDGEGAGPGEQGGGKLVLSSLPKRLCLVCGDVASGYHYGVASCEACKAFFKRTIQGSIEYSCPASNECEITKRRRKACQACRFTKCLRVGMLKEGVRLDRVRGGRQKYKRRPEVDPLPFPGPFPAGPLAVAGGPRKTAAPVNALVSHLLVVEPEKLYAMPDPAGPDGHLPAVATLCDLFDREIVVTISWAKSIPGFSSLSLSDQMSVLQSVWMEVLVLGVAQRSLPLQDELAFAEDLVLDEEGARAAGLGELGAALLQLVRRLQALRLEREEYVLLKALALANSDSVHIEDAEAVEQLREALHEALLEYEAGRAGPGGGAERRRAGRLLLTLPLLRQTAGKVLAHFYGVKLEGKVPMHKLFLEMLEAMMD
Outline: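 Transfected HepG2, 24 h dosing, ERRa-Gal4 chimera driving GAL4-UAS reporter. Readout: reporter mRNA via RT-PCR plus capillary electrophoresis (fluorescence). Positive direction vs DMSO control.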

[20] = target: Oxysterols receptor LXR-alpha (Homo sapiens) (UniProt Q13133); experiment: ATG_LXRa_TRANS: Attagene TRANS-FACTORIAL HepG2 Assay for human Liver X Receptor alpha (LXRa) (AID 2282980); settings: HepG2 Attagene TRANS reporter, LXRa transactivation
Outline: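 Read-out: reporter transcript levels by RT-PCR plus capillary electrophoresis, fluorescence intensity. Transiently transfected HepG2, exogenous NR-GAL4 chimera, GAL4-UAS reporters; 24 h compound exposure. Activity = increase over DMSO negative control.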

CCC1(C)C(=O)N(Cl)C(=O)N1Cl (stereo not given)
AC50 [1]: 52.2 µM (active) | outcome [2]: inactive | outcome [3]: inactive | AC50 [4]: 32.4 µM (active) | outcome [5]: inactive | outcome [6]: inactive | outcome [7]: inactive | outcome [8]: inactive | outcome [9]: inactive | outcome [10]: inactive | outcome [11]: inactive | outcome [12]: inactive | outcome [13]: inactive | outcome [14]: inactive

c1ccc(Nc2cccc3ccccc23)cc1
AC50 [1]: 50.8 µM (active) | outcome [2]: inactive | outcome [3]: inactive | AC50 [4]: 10.3 µM (active) | outcome [5]: inactive | AC50 [6]: 2.75 µM (active) | AC50 [15]: 53.5 µM (active) | outcome [10]: inactive | outcome [16]: inactive | outcome [17]: inactive | outcome [12]: inactive | outcome [13]: inactive | AC50 [14]: 33.4 µM (active)

CCCCC1C(=O)N(c2ccccc2)N(c2ccccc2)C1=O
outcome [1]: inactive | outcome [2]: inactive | outcome [3]: inactive | outcome [4]: inactive | outcome [5]: inactive | outcome [6]: inactive | outcome [7]: inactive | outcome [8]: inactive | outcome [9]: inactive | outcome [10]: inactive | outcome [18]: inactive | outcome [11]: inactive | outcome [13]: inactive | outcome [14]: inactive

O=C(O)CC(C(=O)O)S(=O)(=O)O (stereo not given)
outcome [1]: inactive | outcome [2]: inactive | outcome [3]: inactive | outcome [4]: inactive | outcome [5]: inactive | outcome [15]: inactive | outcome [7]: inactive | outcome [8]: inactive | outcome [9]: inactive | outcome [12]: inactive | outcome [14]: inactive

C=C(C)C1CC=C(C)C(OC(C)=O)C1 (stereo not given)
outcome [1]: inactive | outcome [2]: inactive | outcome [3]: inactive | outcome [4]: inactive | outcome [6]: inactive | outcome [19]: inactive | outcome [15]: inactive | outcome [7]: inactive | outcome [9]: inactive | outcome [10]: inactive | outcome [11]: inactive | outcome [12]: inactive | outcome [14]: inactive

C=CC(=O)OCC(C)OCC(C)OCC(C)OC(=O)C=C (stereo not given)
AC50 [1]: 71.5 µM (active) | outcome [2]: inactive | AC50 [3]: 143 µM (active) | AC50 [4]: 6.27 µM (active) | outcome [5]: inactive | outcome [15]: inactive | outcome [8]: inactive | outcome [16]: inactive | outcome [11]: inactive | outcome [17]: inactive | outcome [12]: inactive | AC50 [14]: 65.2 µM (active)

CC(=O)CC(=O)Nc1ccccc1C
outcome [1]: inactive | outcome [2]: inactive | outcome [3]: inactive | outcome [4]: inactive | outcome [5]: inactive | outcome [19]: inactive | outcome [15]: inactive | outcome [11]: inactive | outcome [17]: inactive | outcome [14]: inactive

CC1=NN(c2ccc(S(=O)(=O)O)cc2)C(=O)C1N=Nc1ccccc1 (stereo not given)
outcome [1]: inactive | outcome [2]: inactive | outcome [3]: inactive | outcome [4]: inactive | outcome [5]: inactive | outcome [6]: inactive | outcome [15]: inactive | outcome [16]: inactive | outcome [17]: inactive | outcome [12]: inactive | outcome [14]: inactive

CCCSSCCC
outcome [1]: inactive | outcome [2]: inactive | outcome [3]: inactive | outcome [4]: inactive | outcome [5]: inactive | outcome [6]: inactive | outcome [15]: inactive | outcome [8]: inactive | outcome [10]: inactive | outcome [11]: inactive | outcome [17]: inactive | outcome [12]: inactive | outcome [13]: inactive | outcome [14]: inactive

CCOC(=O)C1=NN(c2ccc(Cl)cc2Cl)C(C)(C(=O)OCC)C1 (stereo not given)
outcome [1]: inactive | outcome [2]: inactive | outcome [3]: inactive | outcome [4]: inactive | outcome [6]: inactive | outcome [19]: inactive | outcome [15]: inactive | outcome [7]: inactive | outcome [8]: inactive | outcome [9]: inactive | outcome [10]: inactive | outcome [18]: inactive | outcome [20]: inactive | outcome [11]: inactive | AC50 [13]: 168 µM (active) | outcome [14]: inactive

CCCCCC1=CCCC1=O
outcome [1]: inactive | outcome [2]: inactive | outcome [3]: inactive | outcome [4]: inactive | outcome [5]: inactive | outcome [6]: inactive | outcome [18]: inactive | outcome [16]: inactive | outcome [11]: inactive | outcome [17]: inactive | outcome [12]: inactive | outcome [14]: inactive
